Reference: PubChem BioAssay AID651803 (National Center for Advancing Translational Sciences (NCATS), 2012)
The whole screen tested about 1,200 compounds, of which fewer than 10 were called active. Not all results are given here. Values without a mark were called inactive. Calls come from the whole dose curve; as a rule, active = well fitted curve in the direction sought with a large enough effect; inconclusive = small, poorly fitted or top-dose-only effect, or another doubt; inactive = no such curve, though single readings can be large or run the other way.

molecular target: Transcriptional regulator ERG (Homo sapiens) (UniProt P11308); assay: qHTS for Small Molecule Inhibitors of the ERG Ets/DNA interaction: TR assay against cherry picks; conditions: ERG Ets domain-DNA fluorescence polarization, Texas red probe; series mostly up to 154 µM; activity change, negative = inhibition: at the top concentration; note: % of control where 0% means no effect
Text: The Ets family of proteins is a family of ~30 conserved transcription factors defined by the presence of an ~85 amino acid domain referred to as the Ets domain, which mediates sequence-specific DNA binding to a core DNA element GGAA/T.The Ets family member ERG has been linked to several neoplasms. […] More extensive studies of the effects of over-expression of ERG in prostate cells have recently been carried out and have shown that over-expression of ERG results in increased invasion. […] We will carry out a high throughout screen to identify inhibitors of the interaction between ERG and DNA using a fluorescence polarization (FP) assay with a His-tagged ERG Ets domain and fluorescently-labeled DNA probes to develop small molecule inhibitors of this interaction as probes to test this hypothesis and lay the groundwork for the development of targeted therapies against ERG. This is the confirmation against the cherry picks in theprimary screening assay. NIH Molecular Libraries Probe Production Network [MLPCN] NIH Chemical Genomics Center [NCGC] Grant: NS066464 PI Name: John Bushweller, University of Virgina
1.5 ul of protein solution (1 uM ERG domain in 300mM KCl, 50mM Tris-HCl, 1mM EDTA, 1mM DTT, pH 7.5); 20 nl Control plate and compound library plate; 1.5 ul mixture of 5 nM Fluorescein-DNA and 100nM Texas-615-DNA solution in same buffer as above solution; measure fluorescence polarization sequentially for fluorescein (Excitation = 480 nm, Emission = 535s, 535p nm) and Texas red (Excitation = 555 nm, Emission = 632s, 632p nm).

Sequence of Transcriptional regulator ERG (Homo sapiens) (P11308 whole entry, looked up, the tested form may be a part): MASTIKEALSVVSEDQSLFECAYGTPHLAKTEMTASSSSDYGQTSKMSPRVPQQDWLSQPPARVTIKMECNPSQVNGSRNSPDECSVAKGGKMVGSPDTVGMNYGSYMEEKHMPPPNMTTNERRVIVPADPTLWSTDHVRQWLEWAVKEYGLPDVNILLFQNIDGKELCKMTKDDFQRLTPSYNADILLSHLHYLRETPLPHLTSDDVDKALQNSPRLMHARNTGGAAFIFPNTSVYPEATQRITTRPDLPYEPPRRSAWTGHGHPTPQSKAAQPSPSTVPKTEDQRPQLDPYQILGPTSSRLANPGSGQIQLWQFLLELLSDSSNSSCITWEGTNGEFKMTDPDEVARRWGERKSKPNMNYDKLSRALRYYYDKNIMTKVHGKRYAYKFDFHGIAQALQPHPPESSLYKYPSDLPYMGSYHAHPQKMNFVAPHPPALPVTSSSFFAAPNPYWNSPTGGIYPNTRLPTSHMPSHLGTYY

| Structure (SMILES) | activity change, negative = inhibition |
| --- | --- |
| O=C(OCCOCCN=C1NS(=O)(=O)c2ccccc21)c1ccccc1Br | 4.92% |
| CC(=O)Nc1ccc(NC(=O)Cn2c(=O)n(-c3ccccc3)c(=O)c3oc4ccccc4c32)cc1 | 0.864% |
| COc1ccc(C(=O)n2nc(C)c(Br)c2C)cc1OC | 1.94% |
| N#Cc1c(C(F)(F)F)cc(-c2cccs2)nc1SCC(=O)Nc1cccc(Br)c1 | 5.95% |
| N#CCCN(C(=S)NC(=O)C1CCCCC1)c1ccccc1F | -3.69% |
| Cc1ccc2c(COC(=O)c3ccccc3Br)cc(=O)oc2c1 | -0.0577% |
| COc1ccc(NC(=O)NCc2ccccn2)c(OC)c1 | -2.62% |
| O=C(c1ccccc1)c1ccc[nH]1 | -4.34% |
| Cc1ccc([N+](=O)[O-])c2c1C(N1CC(C)OC(C)C1)C(C)(C)O2 (stereo not drawn) | 5.79% |
| COc1ccccc1NC(=O)Cn1c(=O)n(CCC(=O)NCC2CCCO2)c(=O)c2cc(OC)c(OC)cc21 (stereo not drawn) | 0.0258% |
| Clc1ccc(-c2csc(N/N=C/c3ccco3)n2)cc1 | -19.8% |
| CCOC(=O)CC1COCCN1Cc1cn[nH]c1-c1cc(OC)c(OC)c(OC)c1 (stereo not drawn) | 5.39% |
| COc1cc(C(=O)Nc2ccc(Cl)c([N+](=O)[O-])c2)cc(OC)c1OC | -8.44% |
| COc1cccc2c1C(=N)c1c(O)c3c(c(O)c1C2=O)CC(O)(C(C)=O)CC3OC1CC(N)C(O)C(C)O1 (stereo not drawn) | 10.9% |
| O=C(NCc1cccc(Cl)c1)c1ccncc1 | -9.86% |
| Cc1cccc(C)c1NC(=O)C1(N2C(=O)CC2c2ccccc2)CCCCC1 (stereo not drawn) | 0.216% |
| CC1(C)CC2CC(C)(CN2C(=O)c2ccc([N+](=O)[O-])cc2)C1 (stereo not drawn) | 0.742% |

| Structure (SMILES) | activity change, negative = inhibition |
| --- | --- |
| CN(C)c1nc(N)nc(Cn2nnc(-c3ccc(C(F)(F)F)cc3)n2)n1 | 3.53% |
| CC(NC(=O)c1cn(C)c2ccc(S(=O)(=O)N3CCCC3)cc2c1=O)c1ccccc1 (stereo not drawn) | -1.61% |
| Cc1[nH]c(=O)[nH]c(=O)c1/C=N/NC(=O)[C@H](C)N | 2.01% |
| CCOC(=O)N1CCC(NC(=O)CSCc2nc(-c3ccc(OCC)cc3)oc2C)CC1 | -9.6% |
| CC(C)(O)CN(CCCNC(=S)Nc1ccccc1)C(=S)Nc1ccccc1 | -0.187% |
| S=c1[nH]nc(CSCCOc2ccccc2)o1 | -12.2% |
| Cn1c(CO)cnc1SCc1ccc(F)cc1 | 18.1% |
| COc1ccc(CNC(=O)c2cccnc2SC)cc1OC | -8.6% |
| Cc1cc(C)c2c(N)c(C(=O)c3ccc(Cl)cc3)sc2n1 | 5.05% |
| CCC1Oc2ccccc2N(CC(=O)NC2CC2)C1=O (stereo not drawn) | -0.665% |
| Oc1c(Cl)cc(Oc2cc(Cl)c(O)c(CN3CCOCC3)c2)cc1CN1CCOCC1 | -6.09% |
| COc1ccc(S(=O)(=O)NCCNC(=O)N2CCOCC2)cc1 | 3.17% |
| O=C(CCNC(=O)c1ccccc1Cl)NCCCSc1ccccc1 | 3.19% |
| Cn1c(CNC(=O)c2cccs2)n[nH]c1=S | 5.98% |
| CCCCC1=NN(C(=O)c2ccco2)C(O)(C(F)(F)F)C1 (stereo not drawn) | -2.3% |
| CCC(=O)N1CCN(c2nc3ccc(Br)cc3s2)CC1 | 2.3% |
